According to the supplement of paper PMC11006884:
About 6,500 targets were measured; listed, in parts, are those with a hit and a random draw of the rest. About 2% of all pairs of compound and target were hits.

compound: COC(=O)C#Cc1ccccc1 [methyl 3-phenylpropiolate]; assay: log2 ratio of iodoacetamide-alkyne labeling of the cysteine site, DMSO over compound (competition); higher = stronger covalent engagement of the cysteine by the compound, active = 1 or more; conditions: 500 µM; treatment time 1 h; system: HEK293T cell lysate
How it was run: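 HEK293T lysate (2 mg/mL) was treated with DMSO or electrophile (500 µM, 1 h, ambient temperature), then iodoacetamide alkyne (1 h), clicked to sCIP-TMT reagents, pooled, trypsin-digested overnight at 37 °C, streptavidin-enriched and acid-eluted. Peptides were run on Orbitrap Eclipse LC-MS/MS with FAIMS and quantified in FragPipe. The log2 competition ratio per cysteine is mean control-channel over mean compound-channel reporter intensity. Duplicate channels and three replicates were used, and cysteines quantified in only one replicate were excluded.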

Sequence of UniProt Q14247 (Q14247 whole entry, looked up): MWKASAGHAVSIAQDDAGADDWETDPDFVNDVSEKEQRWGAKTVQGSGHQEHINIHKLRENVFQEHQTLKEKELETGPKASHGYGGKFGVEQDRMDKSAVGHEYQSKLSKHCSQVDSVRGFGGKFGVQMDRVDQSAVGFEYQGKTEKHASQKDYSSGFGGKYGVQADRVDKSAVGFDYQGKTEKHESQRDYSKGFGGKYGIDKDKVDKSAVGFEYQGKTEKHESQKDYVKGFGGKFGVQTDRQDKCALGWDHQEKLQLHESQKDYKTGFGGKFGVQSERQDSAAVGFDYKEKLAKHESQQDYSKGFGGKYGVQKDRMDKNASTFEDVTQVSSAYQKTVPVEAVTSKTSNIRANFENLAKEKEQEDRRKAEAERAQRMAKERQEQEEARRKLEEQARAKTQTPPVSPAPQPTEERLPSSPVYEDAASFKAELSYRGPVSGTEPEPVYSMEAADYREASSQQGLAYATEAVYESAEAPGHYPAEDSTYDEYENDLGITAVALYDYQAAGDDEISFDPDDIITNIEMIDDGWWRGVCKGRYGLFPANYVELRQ
Sequence of UniProt P55265 (P55265 whole entry, looked up): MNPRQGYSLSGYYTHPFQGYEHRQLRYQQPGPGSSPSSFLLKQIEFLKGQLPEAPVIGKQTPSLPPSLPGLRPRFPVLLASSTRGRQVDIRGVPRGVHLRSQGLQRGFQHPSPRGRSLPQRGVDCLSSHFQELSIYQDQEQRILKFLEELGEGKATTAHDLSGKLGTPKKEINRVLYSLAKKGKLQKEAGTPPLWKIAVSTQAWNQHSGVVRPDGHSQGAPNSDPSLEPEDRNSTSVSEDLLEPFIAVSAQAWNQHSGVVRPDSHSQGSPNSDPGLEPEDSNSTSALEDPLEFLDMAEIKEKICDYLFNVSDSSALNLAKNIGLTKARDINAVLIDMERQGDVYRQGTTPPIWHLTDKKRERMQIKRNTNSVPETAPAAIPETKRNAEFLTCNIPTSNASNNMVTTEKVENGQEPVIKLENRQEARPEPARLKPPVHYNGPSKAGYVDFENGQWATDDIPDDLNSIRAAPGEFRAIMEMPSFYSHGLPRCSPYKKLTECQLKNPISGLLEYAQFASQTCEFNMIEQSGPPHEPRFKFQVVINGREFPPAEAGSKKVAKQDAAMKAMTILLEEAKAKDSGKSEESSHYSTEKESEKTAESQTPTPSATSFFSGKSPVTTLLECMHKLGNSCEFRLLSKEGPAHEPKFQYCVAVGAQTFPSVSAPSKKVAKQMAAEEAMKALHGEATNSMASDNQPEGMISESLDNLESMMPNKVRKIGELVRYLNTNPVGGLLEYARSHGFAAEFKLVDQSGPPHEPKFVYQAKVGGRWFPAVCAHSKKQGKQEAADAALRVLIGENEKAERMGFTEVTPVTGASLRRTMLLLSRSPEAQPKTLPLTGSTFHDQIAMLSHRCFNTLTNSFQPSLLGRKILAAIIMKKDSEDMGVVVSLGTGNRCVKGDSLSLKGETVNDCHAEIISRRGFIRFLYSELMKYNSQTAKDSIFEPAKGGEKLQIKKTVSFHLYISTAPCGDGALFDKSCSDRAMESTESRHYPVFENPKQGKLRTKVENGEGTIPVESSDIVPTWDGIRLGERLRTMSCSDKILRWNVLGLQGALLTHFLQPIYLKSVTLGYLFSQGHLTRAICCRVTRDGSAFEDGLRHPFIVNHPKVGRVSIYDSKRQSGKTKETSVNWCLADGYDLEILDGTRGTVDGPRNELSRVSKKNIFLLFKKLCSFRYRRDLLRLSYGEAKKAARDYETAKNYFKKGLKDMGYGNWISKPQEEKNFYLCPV
Sequence of UniProt P56192 (P56192 whole entry, looked up): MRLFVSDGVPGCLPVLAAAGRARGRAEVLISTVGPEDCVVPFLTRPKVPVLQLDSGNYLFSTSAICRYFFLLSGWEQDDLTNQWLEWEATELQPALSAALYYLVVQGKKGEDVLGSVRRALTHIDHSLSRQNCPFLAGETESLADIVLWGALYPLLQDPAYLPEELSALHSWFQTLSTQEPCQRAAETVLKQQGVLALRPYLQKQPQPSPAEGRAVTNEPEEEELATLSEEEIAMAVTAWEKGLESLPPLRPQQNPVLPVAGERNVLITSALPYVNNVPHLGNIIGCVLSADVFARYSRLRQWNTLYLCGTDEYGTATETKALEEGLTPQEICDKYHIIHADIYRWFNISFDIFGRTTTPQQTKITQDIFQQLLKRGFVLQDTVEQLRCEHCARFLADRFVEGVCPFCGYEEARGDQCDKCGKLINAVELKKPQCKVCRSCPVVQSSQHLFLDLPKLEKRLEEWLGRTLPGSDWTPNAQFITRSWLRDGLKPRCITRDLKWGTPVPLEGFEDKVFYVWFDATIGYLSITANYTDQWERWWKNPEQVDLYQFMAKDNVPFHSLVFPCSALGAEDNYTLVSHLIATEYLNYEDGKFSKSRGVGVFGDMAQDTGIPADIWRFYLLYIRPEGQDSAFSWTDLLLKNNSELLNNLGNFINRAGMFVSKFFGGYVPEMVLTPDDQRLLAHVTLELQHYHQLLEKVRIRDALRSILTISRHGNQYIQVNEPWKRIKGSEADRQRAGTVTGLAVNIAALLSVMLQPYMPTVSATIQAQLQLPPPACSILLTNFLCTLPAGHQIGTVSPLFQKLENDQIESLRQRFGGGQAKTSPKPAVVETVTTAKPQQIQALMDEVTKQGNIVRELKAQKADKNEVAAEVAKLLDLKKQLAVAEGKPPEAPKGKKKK
Sequence of UniProt Q13642 (Q13642 whole entry, looked up): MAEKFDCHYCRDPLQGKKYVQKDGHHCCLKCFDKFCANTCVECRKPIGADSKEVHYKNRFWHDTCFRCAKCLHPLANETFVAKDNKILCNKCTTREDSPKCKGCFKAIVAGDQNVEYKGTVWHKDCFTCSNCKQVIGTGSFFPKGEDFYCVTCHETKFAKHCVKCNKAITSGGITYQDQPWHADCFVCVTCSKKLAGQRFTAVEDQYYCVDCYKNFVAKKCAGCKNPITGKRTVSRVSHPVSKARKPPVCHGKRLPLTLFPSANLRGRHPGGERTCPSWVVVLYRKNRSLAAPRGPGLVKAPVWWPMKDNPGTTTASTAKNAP
Sequence of UniProt Q14692 (Q14692 whole entry, looked up): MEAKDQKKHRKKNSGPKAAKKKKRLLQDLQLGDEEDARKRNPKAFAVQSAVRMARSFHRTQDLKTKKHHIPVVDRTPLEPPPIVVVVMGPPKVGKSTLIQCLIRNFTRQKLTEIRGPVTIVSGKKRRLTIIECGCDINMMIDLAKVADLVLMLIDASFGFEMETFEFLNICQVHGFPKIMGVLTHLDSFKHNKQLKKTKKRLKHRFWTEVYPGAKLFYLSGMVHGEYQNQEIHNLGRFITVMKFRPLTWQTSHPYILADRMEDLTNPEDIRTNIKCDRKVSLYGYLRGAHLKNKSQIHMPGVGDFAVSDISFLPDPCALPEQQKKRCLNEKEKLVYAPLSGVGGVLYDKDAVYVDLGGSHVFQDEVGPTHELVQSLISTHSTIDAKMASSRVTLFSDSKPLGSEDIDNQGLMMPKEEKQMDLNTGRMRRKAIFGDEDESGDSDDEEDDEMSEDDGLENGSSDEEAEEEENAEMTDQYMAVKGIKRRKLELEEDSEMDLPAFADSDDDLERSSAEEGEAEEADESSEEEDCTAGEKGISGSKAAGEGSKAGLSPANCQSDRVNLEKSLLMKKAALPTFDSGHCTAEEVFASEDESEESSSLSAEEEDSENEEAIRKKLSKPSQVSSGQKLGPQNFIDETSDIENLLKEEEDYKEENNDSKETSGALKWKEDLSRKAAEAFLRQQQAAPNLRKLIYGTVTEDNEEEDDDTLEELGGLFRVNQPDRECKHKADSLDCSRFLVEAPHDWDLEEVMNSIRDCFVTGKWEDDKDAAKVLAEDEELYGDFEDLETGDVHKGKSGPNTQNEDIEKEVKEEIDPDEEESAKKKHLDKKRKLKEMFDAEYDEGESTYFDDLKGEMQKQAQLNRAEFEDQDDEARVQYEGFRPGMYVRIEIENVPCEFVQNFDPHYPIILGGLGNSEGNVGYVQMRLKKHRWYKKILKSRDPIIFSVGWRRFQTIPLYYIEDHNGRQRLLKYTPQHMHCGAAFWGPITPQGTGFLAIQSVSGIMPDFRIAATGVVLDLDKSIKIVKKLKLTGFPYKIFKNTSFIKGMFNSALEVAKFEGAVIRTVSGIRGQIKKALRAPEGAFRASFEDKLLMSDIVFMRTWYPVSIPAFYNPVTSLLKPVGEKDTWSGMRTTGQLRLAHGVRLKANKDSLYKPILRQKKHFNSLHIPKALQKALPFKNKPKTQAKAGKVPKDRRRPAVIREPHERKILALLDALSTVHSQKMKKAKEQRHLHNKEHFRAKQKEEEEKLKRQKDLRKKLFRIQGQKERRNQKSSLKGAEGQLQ
Sequence of UniProt Q14684 (Q14684 whole entry, looked up): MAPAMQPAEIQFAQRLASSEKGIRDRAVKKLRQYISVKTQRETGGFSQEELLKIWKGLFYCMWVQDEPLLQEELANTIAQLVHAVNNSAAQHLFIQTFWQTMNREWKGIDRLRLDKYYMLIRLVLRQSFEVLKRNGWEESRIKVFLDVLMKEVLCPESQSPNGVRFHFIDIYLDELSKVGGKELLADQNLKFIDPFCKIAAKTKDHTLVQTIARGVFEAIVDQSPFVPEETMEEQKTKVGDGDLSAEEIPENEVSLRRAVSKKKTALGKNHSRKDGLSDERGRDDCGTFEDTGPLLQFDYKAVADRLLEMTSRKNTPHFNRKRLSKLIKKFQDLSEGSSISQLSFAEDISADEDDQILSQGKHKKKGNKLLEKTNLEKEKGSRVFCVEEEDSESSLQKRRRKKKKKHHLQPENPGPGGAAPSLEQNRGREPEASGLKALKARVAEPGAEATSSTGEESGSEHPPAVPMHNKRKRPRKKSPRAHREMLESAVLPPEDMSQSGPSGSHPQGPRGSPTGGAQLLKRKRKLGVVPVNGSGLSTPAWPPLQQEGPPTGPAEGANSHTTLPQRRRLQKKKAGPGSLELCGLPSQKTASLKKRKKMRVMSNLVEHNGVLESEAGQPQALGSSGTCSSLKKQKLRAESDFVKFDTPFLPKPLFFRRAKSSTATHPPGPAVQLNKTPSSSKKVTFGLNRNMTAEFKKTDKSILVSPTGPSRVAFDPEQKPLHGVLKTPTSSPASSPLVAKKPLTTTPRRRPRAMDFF

Target	log2 ratio of iodoacetamide-alkyne labeling
UniProt Q13247_C61	-0.0753 (inactive)
BMS1 C895 (UniProt Q14692)	0.11 (inactive)
FHL1 C10 (UniProt Q13642)	-0.136 (inactive)
CDK5 C157 (UniProt Q00535)	0.141 (inactive)
UniProt P61978_C184	0.0026 (inactive)
MDC1 C1742 (UniProt Q14676)	0.0644 (inactive)
UniProt Q14574_C804	0.812 (inactive)
UniProt P83731_C6	0.668 (inactive)
KIF23 C42 (UniProt Q02241)	0.234 (inactive)
SPTAN1 C1622 (UniProt Q13813)	-0.0196 (inactive)
LGALS3BP C489 (UniProt Q08380)	1.72 (active)
MARS C12 (UniProt P56192)	0.428 (inactive)
ILK C346 (UniProt Q13418)	1.8 (active)
LLGL1 C697 (UniProt Q15334)	0.999 (inactive)
SPCS2 C26 (UniProt Q15005)	1.62 (active)
RPL18 C134 (UniProt Q07020)	0.213 (inactive)
AKAP12 C1139 (UniProt Q02952)	0.521 (inactive)
ACLY C20 (UniProt P53396)	0.357 (inactive)

Target	log2 ratio of iodoacetamide-alkyne labeling
UniProt Q08170_C115	-0.0754 (inactive)
LRRFIP1 C14 (UniProt Q32MZ4)	0.0967 (inactive)
ERCC6L C356 (UniProt Q2NKX8)	0.193 (inactive)
HNRNPU C450 (UniProt Q00839)	0.018 (inactive)
YARS C250 (UniProt P54577)	0.0441 (inactive)
ACTR3 C12 (UniProt P61158)	0.212 (inactive)
USP10 C254 (UniProt Q14694)	0.49 (inactive)
UniProt Q02040_C549	1.74 (active)
CTTN C112 (UniProt Q14247)	0.88 (inactive)
UniProt P78527_C3281	0.287 (inactive)
RRP1B C628 (UniProt Q14684)	0.838 (inactive)
NDUFA5 C17 (UniProt Q16718)	0.144 (inactive)
HNRNPU C497 (UniProt Q00839)	0.211 (inactive)
TTLL12 C126 (UniProt Q14166)	-0.117 (inactive)
ADAR C392 (UniProt P55265)	0.693 (inactive)
TJP1 C1727 (UniProt Q07157)	0.0718 (inactive)
UniProt P62241_C71	0.335 (inactive)
LGALS3BP C496 (UniProt Q08380)	1.72 (active)
